Common to all, as to experiment: NCI-60 one-dose screen, 48 h (100 = growth as untreated, 0 = no growth, -100 = all killed)
For assay [1], the system named is DU-145 prostate. Conditions: 10 µM unless noted.
In assay [2] the test system is MALME-3M melanoma. Conditions: 10 µM unless noted.
Assay [3] relates to MDA-MB-231 breast. Conditions: 10 µM unless noted.
Assay [4] deals with RXF 393 renal. To be noted: 10 µM unless noted.
Assay [5] deals with SF-268 CNS. Conditions: 10 µM unless noted.
Assay [6] concerns SF-295 CNS. Conditions: 10 µM unless noted.
The subject of assay [7] is SF-539 CNS. Conditions: 10 µM unless noted.
In assay [8] the test system is UACC-257 melanoma. To be noted: 10 µM.
For assay [9], the system named is M14 melanoma. To be noted: 10 µM unless noted.

This is part of a sample that, as a whole, favours compounds with a hit. Of some 83,000 tested, about 20% had one in any assay.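 48-hour exposure, single concentration, 96-well plates; percent growth endpoint where 0 means no net growth. Active: below 10.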 Unmarked numbers belong to inactive results. The source made the active and inactive calls.

Consider `COc1ccc(/C(C)=C(\c2ccc(Cl)cc2)c2ccc(OCCN)cc2)cc1`, for which the growth in assay [1] is 87.2%; in assay [2], 83%; in assay [3], 67.1%; in assay [4] it was 68.3%; in [5], 89.4%; in assay [6], 103%. Moreover, the growth is 90% in assay [7], 94.7% in [8] and 81.4% in assay [9].

Regarding `COc1ccc2c(C3=C(c4c[nH]c5ccccc45)C(=O)N(O)C3=O)coc2c1`, the growth was 103% in [1]; 94.8% in assay [2]; 78.3% in assay [3]; 105% in [4]; 101% in [5]; 103% in [6]. In addition, the values for the growth in [7] and in [9] were 93.3% and 94.4%, respectively.

Consider `COc1ccc2c(C3=C(c4cn(C)c5ccccc45)C(=O)NC3=O)coc2c1`, for which the growth was 31.1% in assay [1]; 97.1% in [2]; 30.4% in [3]; -10.2% (active) in assay [4]; 67.6% in assay [5]; 36.3% in assay [6]. Also, the figures for the growth in assay [7] and in assay [9] were 1.16% (active) and 36.9%, respectively.

Regarding `CCN1CCN(Cc2ccc(C(=O)Nc3nc4ccc(Oc5ccnc(C(=O)NC)c5)cc4s3)cc2C(F)(F)F)CC1`, the growth was 79.3% in assay [1]; -5.31% (active) in [2]; 52% in assay [3]; 25% in assay [4]; 78.1% in assay [5]; 35.1% in assay [6]. The growth is -42.2% (active) in [7], -2.29% (active) in assay [8] and -4.9% (active) in [9].

On to `COc1cnc2c(c1)C(=O)c1c-2n(CCCNCC2CC2)c(=O)c2cc(F)ccc12`, for which the growth was 4.61% (active) in assay [1]; -12.2% (active) in assay [2]; -25.2% (active) in [3]; -47.5% (active) in [4]; 14.6% in [5]; -7.51% (active) in assay [6]. The figures for the growth in assay [7] and in assay [9] were -65.6% (active) and 15%, respectively.

On to `COCCOc1ccc(-c2csc(NC(C)=O)n2)cc1NS(=O)(=O)c1cccc2c(N(C)C)cccc12`, for which the growth in assay [1] was 98.3%; in [2], 83.9%; in assay [3] it was 80.2%; in assay [4], 91.7%; in assay [5], 96.2%; in assay [6], 95.9%. Further, the growth is 90.9% in assay [7] and 94% in assay [9].

Consider `COCCOc1ccc(-c2csc(NC(=O)CN3CCN(CCO)CC3)n2)cc1NS(=O)(=O)c1cccc2c(N(C)C)cccc12`, for which the growth was 92.5% in assay [1]; 40.1% in assay [2]; 79.3% in [3]; 65.1% in [4]; 90.5% in assay [5]; 70.3% in assay [6]. Besides, the growth in assay [7] is 61.9%; in assay [9], -71.7% (active).

In the case of `COc1cc2c3c(n(CCCNC4CCCCC4)c(=O)c2cc1OC)-c1cc2c(cc1C3=O)OCO2`, the growth in assay [1] was -68.4% (active); in assay [2], -46.9% (active); in assay [3], -78.1% (active); in assay [4], 76.6%; in assay [5], 70.1%; in assay [6], 66.1%. Besides, the results for the growth in assay [7], in assay [8] and in assay [9] were -85.5% (active), 96.9% and 33%, respectively.

Take `COc1cc2c3c(n(CCCNC4CCC4)c(=O)c2cc1OC)-c1cc2c(cc1C3=O)OCO2`: the growth is -73.5% (active) in [1]; -46.2% (active) in assay [2]; -65.1% (active) in [3]; -74% (active) in [4]; 45.6% in [5]; 20.4% in [6]. The values for the growth in [7] and in assay [9] were -83.5% (active) and -78% (active), respectively.

As to `CS(=O)(=O)c1nccc(-c2c(-c3ccc(F)c(OCCc4ccccc4)c3)nc3sccn23)n1`, the growth in assay [1] was -87.9% (active); in [2] it was 119%; in [3], 89.4%; in assay [4], 99.1%; in assay [5], 98.7%; in [6], 97.2%. Besides, the growth in assay [7] was 93%; in assay [8], -16.4% (active); in [9] it was 83.2%.

In the case of `COc1ccc([C@@H]2[C@@H](O)C(=O)N2c2cc(OC)c(OC)c(OC)c2)cc1`, the growth in [1] was 12.7%; in assay [2], 49.9%; in [3] it was 30.4%; in assay [4], 24%; in [5] it was 46.9%; in assay [6], 19.8%. Also, the growth in assay [7] was -7.72% (active); in assay [9], 12.5%.

On to `COc1cc2c3c(n(CCCN4CCC[C@H]4C(N)=O)c(=O)c2cc1OC)-c1cc2c(cc1C3=O)OCO2`, for which the growth in assay [1] was 16.2%; in assay [2], 27.5%; in assay [3] it was 17.3%; in [4] it was 7.89% (active); in assay [5], 27.6%; in assay [6], 7.46% (active). Besides, the growth is -2.78% (active) in assay [7] and 6.29% (active) in assay [9].

Regarding `COc1ccc2c(c1)c(-c1nn3c(=O)cc(-c4ccccc4)nc3s1)cn2C`, the growth in [1] was 63.8%; in assay [2], 35.5%; in assay [3] it was 55.3%; in assay [4] it was 35.4%; in assay [5], 64.9%; in [6], 28.8%. Also, the growth in [7] is 16%; in [9] it was 35.4%.

Regarding `CCCCCCNC(=O)Oc1ccc(/C(=C(/C)c2ccccc2)c2ccc(OCCN(C)C)cc2)cc1`, the growth in assay [1] is 83.2%; in assay [2] it was 37.6%; in assay [3] it was 52.2%; in assay [4], 46.5%; in assay [5] it was 69.1%; in assay [6], 90%. For the same compound, the figures for the growth in assay [7], in [8] and in assay [9] were 46.9%, -55.9% (active) and -35.9% (active), respectively.

Take `COc1cc2c3c(n(CCCN4CCCC4)c(=O)c2cc1OC)-c1cc2c(cc1C3=O)OCO2`: the growth was -71.1% (active) in assay [1]; -76.5% (active) in assay [2]; -76.1% (active) in assay [3]; -75.9% (active) in assay [4]; -49.1% (active) in assay [5]; 35.1% in [6]. The figures for the growth in [7] and in assay [9] were -83.2% (active) and -86.3% (active), respectively.

On to `COc1ccc([C@@H]2[C@@H](O)C(=O)N2c2cc(OC)c(OC)c(OC)c2)cc1Cl`, for which the growth in assay [1] is 15.2%; in assay [2] it was 64.3%; in assay [3], 26%; in assay [4] it was 26%; in assay [5], 44%; in [6], 9.68% (active). In addition, the growth in assay [7] was -12.4% (active); in [9], 13.4%.

As for `Cn1cc(-c2nn3cc(-c4cccnc4)nc3s2)c2cc(F)ccc21`, the growth was 98.1% in [1]; 70.3% in assay [2]; 67% in [3]; 103% in assay [4]; 112% in assay [5]; 92.5% in assay [6]. For the same compound, the growth in assay [7] is 80.3%; in assay [9], 84.8%.

Take `CC1OC(O[C@@H]2C(O)C(CO)OC(O[C@H]3COC(O[C@H]4CC[C@]5(C)[C@H]6CC[C@]78OC[C@@]9(CC[C@](C)(C=O)C[C@H]97)[C@H](O)C[C@@]8(C)[C@]6(C)CC[C@H]5C4(C)C)[C@@H](OC4OC(CO)[C@@H](O)[C@@H](O)[C@@H]4O)[C@@H]3O)[C@H]2OC2OC[C@@H](O)[C@@H](O)[C@@H]2O)[C@@H](O)[C@@H](O)[C@H]1O` (stereo not given in full): the growth in assay [1] was 41.8%; in assay [2] it was -69.7% (active); in [3], -48.4% (active); in assay [4] it was -36.2% (active); in assay [5] it was -56.3% (active); in assay [6], -59.2% (active). Also, the values for the growth in [7], in [8] and in assay [9] were 1.77% (active), -78% (active) and -47.3% (active), respectively.

Take `COc1cc2c3c(n(CCCN4CCCCC4)c(=O)c2cc1OC)-c1cc2c(cc1C3=O)OCO2`: the growth was -92.2% (active) in assay [1]; -78.5% (active) in assay [2]; -77.1% (active) in [3]; -73.9% (active) in assay [4]; -55.5% (active) in assay [5]; -75.6% (active) in assay [6]. The growth in assay [7] was -89.3% (active); in assay [9], -89.5% (active).

For `COc1ccc(-c2no[n+]([O-])c2Nc2ccccc2Br)cc1`, the growth in [1] was 106%; in assay [2] it was 88%; in [3], 81.5%; in [4], 102%; in [5] it was 92.4%; in [6] it was 106%. Further, the growth in assay [7] is 93.9%; in assay [9], 89.3%.

With `Cc1ccccc1/C=C/c1nn2c(-c3ccoc3C)nnc2s1`, the growth in [1] was 103%; in assay [2], 106%; in assay [3] it was 104%; in assay [4], 96.2%; in assay [5] it was 101%; in assay [6], 94%. Also, the growth in assay [7] was 103%; in assay [8] it was 110%; in assay [9], 99%.

For the compound `COc1cc2c3c(n(CCCNCC4CC4)c(=O)c2cc1OC)-c1cc2c(cc1C3=O)OCO2`, the growth in assay [1] is -52.9% (active); in [2], 71.1%; in assay [3] it was -73.6% (active); in assay [4], 43.9%; in assay [5] it was 45.6%; in assay [6], 22.3%. Also, the growth in [7] is -88% (active); in assay [9], 31.9%.

In the case of `C=CCn1c(SCC(=O)Nc2cccc(C(=O)/C=C/c3ccccc3Cl)c2)nc2ccccc2c1=O`, the growth in assay [1] was 93.7%; in assay [2], 96.9%; in assay [3], 93.8%; in [4] it was 94.3%; in [5] it was 88.4%; in [6], 93.8%. The growth was 86.6% in assay [7], 107% in [8] and 87.5% in [9].

Consider `CCOC(=O)CC(=O)CSC1=NC2C(NN1)N(C)C(=O)N2C` (stereo not given), for which the growth in assay [1] is 90.2%; in [2], 61.6%; in assay [3] it was 75.3%; in assay [4] it was 105%; in [5], 99.4%; in assay [6] it was 102%. In addition, the growth in assay [7] was 91.5%; in assay [9], 81.3%.

As for `COc1cc2c3c(n(CCCNC4CCCC4)c(=O)c2cc1OC)-c1cc2c(cc1C3=O)OCO2`, the growth in [1] is -78.5% (active); in [2], -75% (active); in assay [3] it was -76.6% (active); in assay [4], 49.7%; in assay [5], -42.7% (active); in [6], -76.8% (active). Also, the growth in assay [7] was -85.4% (active); in assay [9], -88.9% (active).

As for `c1cncc(-c2cn3nc(-c4c[nH]c5ccccc45)sc3n2)c1`, the growth in assay [1] is 73%; in [2] it was 38.3%; in assay [3], 52.5%; in assay [4], 52.1%; in assay [5] it was 83.4%; in assay [6], 74.7%. The growth in assay [7] was 42.2%; in assay [9], 37%.

As to `COc1ccc([C@H]2[C@H](O)C(=O)N2c2cc(OC)c(OC)c(OC)c2)cc1`, the growth was 17.8% in assay [1]; 59.9% in assay [2]; 25% in assay [3]; 21.8% in assay [4]; 47.5% in [5]; 14.1% in assay [6]. Moreover, the growth was -20.3% (active) in assay [7] and 10.3% in assay [9].

Regarding `O=C1c2c(c3c4ccc(Br)cc4oc3c3[nH]c4ccccc4c23)C(=O)N1CCO`, the growth in assay [1] was 35%; in assay [2] it was 65.4%; in [3], 65.1%; in [4], 57.1%; in [5], 49.2%; in [6], 20.8%. The growth is 17.1% in assay [7] and 29.8% in assay [9].

As to `COc1ccc([C@H]2[C@H](O)C(=O)N2c2cc(OC)c(OC)c(OC)c2)cc1O`, the growth is 17.4% in assay [1]; 59.7% in assay [2]; 28.3% in assay [3]; 21.3% in assay [4]; 50.1% in assay [5]; 2.84% (active) in [6]. In addition, the growth was -16.3% (active) in [7] and 7.13% (active) in [9].

Values taken from PubChem BioAssay (NCI).
